Screening results deposited in PubChem by several laboratories.
Most compounds without a hit are left out; they make up all but 4.5% or so of the library.
dFosB activator – activators of mouse delta FosB homodimer; P13346; hit rate 0.99% among 340,000; purified delta FosB, TAMRA-CDK5 oligo fluorescence polarization; percent of positive-control signal above neutral wells; activation, % at 25 µM;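 active = mean activation above about 17%, with every replicate also reaching it, limit read from the data, passing the limit was not always enough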
Target sequence (P13346 whole entry, looked up): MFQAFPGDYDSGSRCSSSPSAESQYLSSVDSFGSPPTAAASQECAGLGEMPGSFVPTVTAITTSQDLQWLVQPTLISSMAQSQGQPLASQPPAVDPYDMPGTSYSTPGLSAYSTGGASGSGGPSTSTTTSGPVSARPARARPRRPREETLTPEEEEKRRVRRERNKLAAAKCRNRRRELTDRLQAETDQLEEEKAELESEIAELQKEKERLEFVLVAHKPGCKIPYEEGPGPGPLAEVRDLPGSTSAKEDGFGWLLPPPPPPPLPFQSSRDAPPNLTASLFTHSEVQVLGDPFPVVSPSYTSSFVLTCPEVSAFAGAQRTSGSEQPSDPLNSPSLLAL
Rpn11 inh – blocks the human proteasome subunit Rpn11. inhibition, % at 20 µM. human 26S proteasome, Ub4-pepOG fluorescence polarization; 20S core pre-blocked with epoxomicin. O00487. hit rate 0.59% among 360,000;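 active = inhibition at 20 µM, scaled to each plate's controls, above about 33%, limit read from the data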
TPT1 inhibitor – inhibitors of Candida albicans tRNA 2'-phosphotransferase TPT1; AID 1962; inhibition, % at 5 µM; hit rate 0.81% among 300,000; recombinant caTPT1, FP RNA substrate dephosphorylation;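 active = inhibition above the mean of all tested compounds plus 3 SD, set per screening campaign, cut at about 24% in these data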
ZTA counter – counter-screen for EBNA-1 inhibitors: inhibitors of Epstein-Barr virus ZTA; P03206; ZTA-DNA binding, fluorescence polarization; inhibition, % at 11 µM; hit rate 0.15% among 320,000; in the data active = inhibition above about 33%
Target sequence (P03206 whole entry, looked up): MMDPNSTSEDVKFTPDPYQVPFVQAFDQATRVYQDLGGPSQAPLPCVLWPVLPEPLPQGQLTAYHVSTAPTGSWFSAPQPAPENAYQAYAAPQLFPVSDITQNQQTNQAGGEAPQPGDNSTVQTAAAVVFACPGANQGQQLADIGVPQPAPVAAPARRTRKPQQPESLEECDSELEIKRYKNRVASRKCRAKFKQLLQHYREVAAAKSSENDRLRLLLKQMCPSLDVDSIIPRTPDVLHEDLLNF
EBNA-1 inhibitor – blocks EBNA-1 binding to DNA; AID 1950; inhibition, % at 14.8 µM; hit rate 0.34% among 300,000; EBNA-1 DNA binding, fluorescence polarization; in the data active = inhibition above about 28%
GRIN3A LBD mod – NR3A (human) ligand-binding domain modulation; hit rate 2.5% among 340,000; Tm shift relative to glycine control, % at 25 µM; NR3A LBD differential scanning fluorimetry, Tm shift; 0% = protein alone, 100% = glycine-bound protein;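 active = melting temperature shift of at least 10% of the positive control shift, at one fixed dose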
Numbers stand for hits; - = inactive; . = not tested or not shown.

SMILES	dFosB activator	Rpn11 inh	TPT1 inhibitor	ZTA counter	EBNA-1 inhibitor	GRIN3A LBD mod
O=C(NCc1ccco1)c1cccc(Nc2nc3ccc(Br)cc3[nH]2)c1	-	-	-	-	-	12.8
Brc1cc2c(cc1CSc1ncccn1)OCO2	-	-	-	-	-	-
Cc1c(CNC(=O)C2CCC(=O)N(CCc3ccccc3)C2)cnn1C (stereo unspecified)	-	-	-	-	-	-
Cc1cc(SCC(=O)N/N=C/c2ccc(O)cc2O)c(C)cc1Br	-	-	-	-	-	18
O=C(Nc1ccc([N+](=O)[O-])cc1)Nc1ccc(N2CCOCC2)c2nonc12	-	-	-	-	-	18
Cc1ccc(C(=O)Nc2ccc(S(=O)(=O)N3CCOCC3)cc2)cc1Br	.	-	-	-	-	34
N#C/C(=C\c1ccccc1OCC(=O)O)c1nc2ccccc2[nH]1	-	-	-	-	-	-
Nc1nc(=S)[nH]c2c1C1(CCCCC1)Cc1ccccc1-2	-	-	-	-	-	13
O=C(CCc1ccc(Oc2cc([N+](=O)[O-])cc([N+](=O)[O-])c2)cc1)Nc1cccc(Cl)c1	-	-	-	-	-	10.6
COC(=O)c1[nH]c2c(c1C)C(=O)CC(c1cccc(OC)c1)C2 (stereo unspecified)	-	-	-	-	-	-
CN1CCN(S(=O)(=O)c2cccc(C(=O)N3CCN(c4ccccc4F)CC3)c2)CC1	-	-	.	-	.	-
CC(C)c1ccc(NC(=O)c2cc(S(=O)(=O)NCC3COc4ccccc4O3)ccc2F)cc1 (stereo unspecified)	-	-	-	-	-	19
CN(C)C(=O)c1ccc(Cc2cn(C)c3ccccc23)nc1	.	-	.	.	.	.
Cc1cc(/C=C2\Sc3ccccc3N2C)cc(C)[n+]1CC1CCCO1 (stereo unspecified)	-	-	.	.	.	-
C[C@H](CO)N1C[C@H](C)[C@@H](CN(C)Cc2ccncc2)Oc2c(NC(=O)Cc3ccccc3)cccc2C1=O	-	-	.	.	.	-
CCOc1ccc2nc(SCC(=O)Nc3ccc4c(c3)OCO4)sc2c1	-	-	-	-	-	19
NC(=S)n1[nH]c(-c2ccc([N+](=O)[O-])cc2)c(N=Nc2cccc([N+](=O)[O-])c2)c1=O	-	-	.	.	.	27
COc1ccc(/C(N)=N/OC(=O)c2c(-c3ccccc3Cl)noc2C)cc1OC	-	-	.	.	.	18.2
COc1ccc(Nc2nc(-c3cccs3)nc3ccccc23)cc1	-	-	-	-	-	27.4
CC(=O)Nc1ccc(Nc2nc(C(F)(F)F)nc3c2nnn3Cc2ccccc2Cl)cc1	-	-	-	-	-	13
CC(C)CNC(=O)NC(=O)COC(=O)c1cc(F)cc(F)c1	-	-	-	-	87.5	-
COc1ccccc1NS(=O)(=O)c1cccc(C(=O)NCC(c2ccc(F)cc2)N2CCOCC2)c1 (stereo unspecified)	-	-	-	-	-	-
COc1ccccc1NC(=O)c1ccc(N)cc1	-	-	-	-	-	-
O=C(NCCc1ccc(F)cc1)Nc1ccc([N+](=O)[O-])cc1	-	-	.	.	.	-
C=CCOc1ccc(/C=C/C(=O)OCC(=O)NCCCc2ccccc2)cc1	-	-	-	-	-	15
SMILES	dFosB activator	Rpn11 inh	TPT1 inhibitor	ZTA counter	EBNA-1 inhibitor	GRIN3A LBD mod
C#CCOCCOCCOCCNc1nc(N2CCN(C(=O)[C@H](CCCN=C(N)N)n3cc(C(N)[C@@H](C)CC)nn3)CC2)nc(N2CCN(C(=O)[C@H](CCC(=O)O)n3cc([C@@H](N)CCCCN)nn3)CC2)n1 (stereo partly specified)	-	-	.	.	.	-
N#C/C(C(=O)Nc1ccc(Cl)cc1)=C(/S)Nc1ccccc1	-	-	-	-	-	32.5
O=C(Nc1ccc2nc(-c3cccs3)[nH]c2c1)c1ccco1	-	-	-	-	-	14
O=C1/C(=C/c2ccc(O)c(O)c2)SC(=S)N1Nc1ccccc1	-	.	.	.	.	16
C/C(=N\NC(=S)NCCc1ccccc1)c1ccc(O)cc1O	-	-	-	-	-	17
CCCN1C(=O)c2cc(C(=O)Nc3ccc(OC)cc3OC)ccc2C1Nc1ccc(OC)cc1OC (stereo unspecified)	-	-	-	-	-	-
O=C(Nc1ccc(F)cc1)c1ccccc1	-	-	-	-	-	15.7
COc1cc2c(cc1NC(=O)c1ccc(C(C)(C)C)cc1)CCCC2	-	-	-	-	-	-
O=C(N/N=C\C=C\c1ccco1)c1cc(-c2ccc3ccccc3c2)n[nH]1	-	-	-	-	-	14.9
COc1cccc(CN(C)c2nc(-c3cccs3)nc3ccccc23)c1	-	-	-	-	-	-
O=C(Nc1ccc(S(=O)(=O)N2CCOCC2)cc1)c1ccc([N+](=O)[O-])s1	-	-	-	-	-	29
Cc1n[nH]c(C)c1S(=O)(=O)N(CC(=O)N1CCc2ccccc21)c1ccc(C(C)C)cc1	50	-	-	-	-	-
CCc1noc(C)c1C(=O)Nc1nnc(C(CC)CC)s1	-	-	.	-	.	-
O=C(CSc1ccccc1)Nc1ccc(C(=O)Nc2ccc(O)cc2)cc1	-	-	.	.	.	25.1
Cc1ccn2c(CN(C)CCn3nc(C)cc3C)c(C(=O)N3CCCCCC3)nc2c1	-	-	-	-	-	-
Cc1ccc2[nH]c3nc(N/N=C/c4cccc(O)c4)nnc3c2c1	21.1	-	-	-	-	10.3
Brc1ccc(N=C(c2ccccc2)c2ccncc2)cc1	-	-	-	-	-	-
CCOC(=O)C1=C(COC(=O)c2ccc(OC(C)C)cc2)NC(=O)NC1C (stereo unspecified)	-	-	-	-	-	-
CN(C)c1ccc(C(CNS(=O)(=O)c2ccc(F)c(F)c2)c2c[nH]c3ccccc23)cc1 (stereo unspecified)	-	-	-	-	-	23
COc1cccc(NC(=O)C2CCN(S(=O)(=O)c3ccc4c(c3)N(C(C)=O)CCO4)CC2)c1	-	-	-	-	-	18
Cc1sc(NC(=O)c2cc(-c3ccc(Cl)cc3)nc3ccccc23)c(C(N)=O)c1C	-	-	-	-	-	-
COc1ccc(C(=O)C(=NNc2ccccc2)c2ccc(OC)cc2)cc1	-	-	.	.	.	13
CCc1nnc(NC(=O)CSc2nc3c(cc2C#N)CCC3)s1	-	-	-	-	-	-
CCN(CC(=O)Nc1ccccc1C(F)(F)F)C(=O)c1cc(-c2ccccc2)nn1-c1ccccc1	-	-	-	-	-	-
Cc1cccc(NCc2ccc(N(C)C)cc2)n1	-	-	-	-	-	-
CCOc1cc(CNc2ccc(CNc3ncn[nH]3)cc2)ccc1OCc1ccccc1	-	-	-	-	-	-
COc1ccc(C2C(C#N)=C3NC(=O)c4c(sc5c4CCCCC5)N3C3=C2C(=O)CC(C)(C)C3)cc1 (stereo unspecified)	-	-	-	-	-	-
COc1ccc(Nc2cc(Nc3ccccc3)ncn2)cc1	-	-	-	-	-	31
O=C(N/N=C/c1[nH]c2ccccc2c1Cl)c1cccc(Br)c1	.	-	-	-	-	12
